Reference: PubChem BioAssay (NCATS)
Results filed as inconclusive are left out. Active and inactive are the calls of the source. The call rests on the fitted dose curve; in most records, active means well fitted cell-killing curve with a large enough effect; inconclusive means small, poorly fitted or top-dose-only effect, or effect the other way; inactive means flat fitted curve, though single readings scatter.

Columns and labels:
Assay in all cases: Primary qHTS to identify gynecologic anti-cancer compounds using libraries of approved drugs and bioactive compounds (AID 1345084); further: nearly all actives have a fitted effect of over 55% in size
C33A = conditions: Gynecologic cancer cell panel viability, ATPlite luminescence, 48 h; series mostly up to 57.5 µM
Procedure, shortened: (§1)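 48 h compound exposure at 37 C, 5% CO2; five-point qHTS. ATPlite luminescence readout of cell ATP.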

CAOV3 = conditions: Gynecologic cancer cell panel viability, ATPlite luminescence, 48 h; series mostly up to 57.5 µM
Procedure, shortened: as §1

CASKI = conditions: Gynecologic cancer cell panel viability, ATPlite luminescence, 48 h; series mostly up to 57.5 µM
Procedure, shortened: as §1

Es-2 = conditions: Gynecologic cancer cell panel viability, ATPlite luminescence, 48 h; series mostly up to 57.5 µM
Procedure, shortened: as §1

HeLa = conditions: Gynecologic cancer cell panel viability, ATPlite luminescence, 48 h; series mostly up to 57.5 µM
Procedure, shortened: as §1

Hek293T = conditions: Gynecologic cancer cell panel viability, ATPlite luminescence, 48 h, control line for the selectivity index; series mostly up to 57.5 µM
Procedure, shortened: as §1

JEG-3 = conditions: Gynecologic cancer cell panel viability, ATPlite luminescence, 48 h; series mostly up to 57.5 µM
Procedure, shortened: as §1

OV90 = conditions: Gynecologic cancer cell panel viability, ATPlite luminescence, 48 h; series mostly up to 57.5 µM
Procedure, shortened: as §1

PA-1 = conditions: Gynecologic cancer cell panel viability, ATPlite luminescence, 48 h; series mostly up to 57.5 µM
Procedure, shortened: as §1

SKOV3 = conditions: Gynecologic cancer cell panel viability, ATPlite luminescence, 48 h; series mostly up to 57.5 µM
Procedure, shortened: as §1

Tov-21-G = conditions: Gynecologic cancer cell panel viability, ATPlite luminescence, 48 h; series mostly up to 57.5 µM
Procedure, shortened: as §1

Tov112D = conditions: Gynecologic cancer cell panel viability, ATPlite luminescence, 48 h; series mostly up to 57.5 µM
Procedure, shortened: as §1
On the % scale 0 is the no-effect control and ±100 the full control effect.

C[C@@]12C[C@]3(O)O[C@H](O1)[C@]1(COC(=O)c4ccccc4)[C@H]3C[C@@]12O[C@@H]1O[C@H](CO)[C@@H](O)[C@H](O)[C@H]1O
inactive: Potency (C33A) | Potency (CAOV3) | Potency (CASKI) | Potency (Es-2) | Potency (HeLa) | Potency (Hek293T) | Potency (JEG-3) | Potency (OV90) | Potency (PA-1) | Potency (SKOV3) | Potency (Tov-21-G) | Potency (Tov112D)

C=C(C)[C@@H]1CC[C@]2(C)CC[C@]3(C)[C@H](CC[C@@H]4[C@@]5(C)CC[C@@H](O)C(C)(C)[C@@H]5CC[C@]43C)[C@@H]12
inactive: Potency (C33A) | Potency (CAOV3) | Potency (CASKI) | Potency (Es-2) | Potency (HeLa) | Potency (Hek293T) | Potency (JEG-3) | Potency (OV90) | Potency (PA-1) | Potency (SKOV3) | Potency (Tov-21-G) | Potency (Tov112D)

Cc1ccc(F)cc1C(=O)Nc1ccc(C(=O)N2Cc3cccn3Cc3ccccc32)c(Cl)c1
inactive: Potency (C33A) | Potency (CAOV3) | Potency (CASKI) | Potency (Es-2) | Potency (HeLa) | Potency (Hek293T) | Potency (JEG-3) | Potency (OV90) | Potency (PA-1) | Potency (SKOV3) | Potency (Tov-21-G) | Potency (Tov112D)

CCOC(=O)c1cc(C#N)c(N2CCC(C(=O)NS(=O)(=O)Cc3ccccc3)CC2)nc1C
inactive: Potency (C33A) | Potency (CAOV3) | Potency (CASKI) | Potency (Es-2) | Potency (HeLa) | Potency (Hek293T) | Potency (JEG-3) | Potency (OV90) | Potency (PA-1) | Potency (SKOV3) | Potency (Tov-21-G) | Potency (Tov112D)

CC(=O)OC1C(c2ccccc2)CCC(c2ccccc2)C1OC(C)=O (stereo not drawn)
inactive: Potency (C33A) | Potency (CAOV3) | Potency (CASKI) | Potency (Es-2) | Potency (HeLa) | Potency (Hek293T) | Potency (JEG-3) | Potency (OV90) | Potency (PA-1) | Potency (SKOV3) | Potency (Tov-21-G) | Potency (Tov112D)

Cc1cccc(S(=O)(=O)N2CCC[C@@H]2CCN2CCC(C)CC2)c1
inactive: Potency (C33A) | Potency (CAOV3) | Potency (CASKI) | Potency (Es-2) | Potency (HeLa) | Potency (Hek293T) | Potency (JEG-3) | Potency (OV90) | Potency (PA-1) | Potency (SKOV3) | Potency (Tov-21-G) | Potency (Tov112D)

CC1C=CC2CCCCC2C1CCC1CC(O)CC(=O)O1 (stereo not drawn)
inactive: Potency (C33A) | Potency (CAOV3) | Potency (CASKI) | Potency (Es-2) | Potency (HeLa) | Potency (Hek293T) | Potency (JEG-3) | Potency (OV90) | Potency (PA-1) | Potency (SKOV3) | Potency (Tov-21-G) | Potency (Tov112D)

C[C@@H]1O[C@@H](O[C@H]2[C@H](O)[C@@H](C(=O)O)O[C@@H](O[C@H]3CC[C@@]4(C)C(CC[C@]5(C)C4CC=C4C6CC(C)(C)CC[C@]6(C(=O)O)CC[C@]45C)C3(C)C)[C@@H]2O[C@@H]2OC[C@@H](O)[C@H](O)[C@H]2O)[C@H](O)[C@H](O)[C@H]1O (stereo partly drawn)
inactive: activity change, negative = cytotoxicity (C33A) 12.7% [at 11.6 µM] | activity change, negative = cytotoxicity (CAOV3) -1.86% [at 11.6 µM] | activity change, negative = cytotoxicity (CASKI) -0.197% [at 11.6 µM] | activity change, negative = cytotoxicity (Es-2) -1.84% [at 11.6 µM] | activity change, negative = cytotoxicity (HeLa) 10.5% [at 11.6 µM] | activity change, negative = cytotoxicity (Hek293T) 5.25% [at 11.6 µM] | activity change, negative = cytotoxicity (JEG-3) 3.19% [at 11.6 µM] | activity change, negative = cytotoxicity (OV90) 2.8% [at 11.6 µM] | activity change, negative = cytotoxicity (PA-1) 4.01% [at 11.6 µM] | activity change, negative = cytotoxicity (SKOV3) -0.245% [at 11.6 µM] | activity change, negative = cytotoxicity (Tov-21-G) 13.2% [at 11.6 µM] | activity change, negative = cytotoxicity (Tov112D) 4.42% [at 11.6 µM]

C[C@@H]1O[C@@H](O[C@@H]2[C@@H](O[C@@H]3O[C@@H](C)[C@H](O[C@@H]4OC[C@H](O)[C@H](O[C@@H]5OC[C@@H](O)[C@H](O)[C@H]5O)[C@H]4O)[C@@H](O[C@@H]4OC[C@](O)(CO)[C@H]4O)[C@H]3O)[C@H](OC(=O)[C@]34CCC(C)(C)C[C@H]3C3=CCC5[C@@]6(C)C[C@H](O)[C@H](O[C@@H]7O[C@H](CO[C@@H]8OC[C@H](O)[C@H](O)[C@H]8O)[C@@H](O)[C@H](O)[C@H]7O)C(C)(C)C6CC[C@@]5(C)[C@]3(C)C[C@H]4O)OC[C@H]2O)[C@H](O)[C@H](O)[C@H]1O (stereo partly drawn)
inactive: activity change, negative = cytotoxicity (C33A) -0.354% [at 6.55 µM] | activity change, negative = cytotoxicity (CAOV3) 6.96% [at 6.55 µM] | activity change, negative = cytotoxicity (CASKI) -5.17% [at 6.55 µM] | activity change, negative = cytotoxicity (Es-2) 0.628% [at 6.55 µM] | activity change, negative = cytotoxicity (HeLa) 4.56% [at 6.55 µM] | activity change, negative = cytotoxicity (Hek293T) -4.92% [at 6.55 µM] | activity change, negative = cytotoxicity (JEG-3) -6.81% [at 6.55 µM] | activity change, negative = cytotoxicity (OV90) 10.7% [at 6.55 µM] | activity change, negative = cytotoxicity (PA-1) 18.2% [at 6.55 µM] | activity change, negative = cytotoxicity (SKOV3) 4.47% [at 6.55 µM] | activity change, negative = cytotoxicity (Tov-21-G) -2.27% [at 6.55 µM] | activity change, negative = cytotoxicity (Tov112D) 7.07% [at 6.55 µM]

O=C(O)/C=C/c1cc2c(cc1O[C@@H]1O[C@H](CO)[C@@H](O)[C@H](O)[C@H]1O)OCO2
inactive: Potency (C33A) | Potency (CAOV3) | Potency (CASKI) | Potency (Es-2) | Potency (HeLa) | Potency (Hek293T) | Potency (JEG-3) | Potency (OV90) | Potency (PA-1) | Potency (SKOV3) | Potency (Tov-21-G) | Potency (Tov112D)

COc1ccc(C2(O)CCC(N3CC[C@@H](NC(=O)CNC(=O)c4cccc(C(F)(F)F)c4)C3)CC2)cn1 (stereo partly drawn)
inactive: Potency (C33A) | Potency (CAOV3) | Potency (CASKI) | Potency (Es-2) | Potency (HeLa) | Potency (Hek293T) | Potency (JEG-3) | Potency (OV90) | Potency (PA-1) | Potency (SKOV3) | Potency (Tov-21-G) | Potency (Tov112D)

C[C@H](NC(=O)CCc1nc2ccccc2c(=O)[nH]1)c1ccccc1
inactive: Potency (C33A) | Potency (CAOV3) | Potency (CASKI) | Potency (Es-2) | Potency (HeLa) | Potency (Hek293T) | Potency (JEG-3) | Potency (OV90) | Potency (PA-1) | Potency (SKOV3) | Potency (Tov-21-G) | Potency (Tov112D)

CC(C)(C)C(=O)CN1C(=O)[C@H](NC(=O)Nc2cccc(C(=O)O)c2)CN(C2CCCCC2)c2ccccc21
inactive: Potency (C33A) | Potency (CAOV3) | Potency (CASKI) | Potency (Es-2) | Potency (HeLa) | Potency (Hek293T) | Potency (JEG-3) | Potency (OV90) | Potency (PA-1) | Potency (SKOV3) | Potency (Tov-21-G) | Potency (Tov112D)

COc1c2c(cc3c1-c1c(cc4c(c1OC)OCO4)CC(C)C(C)C3)OCO2 (stereo not drawn)
inactive: Potency (C33A) | Potency (CAOV3) | Potency (CASKI) | Potency (Es-2) | Potency (HeLa) | Potency (Hek293T) | Potency (JEG-3) | Potency (OV90) | Potency (PA-1) | Potency (SKOV3) | Potency (Tov-21-G) | Potency (Tov112D)
